# ALDH1A1 inh = inhibitors of human aldehyde dehydrogenase 1A1. P00352. Purified ALDH1A1, NADH fluorescence, propionaldehyde substrate. Potency, µM (highest dose often 75.3 µM), for inactives: top-dose activity, negative = inhibition, actives largely listed as inhibitors. 220,000 compounds, 7.3% hits. AID 1030;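 note: potency is the fitted concentration of half-maximal effect; plate controls were no enzyme wells and a reference inhibitor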
# Target sequence (P00352 whole entry, looked up): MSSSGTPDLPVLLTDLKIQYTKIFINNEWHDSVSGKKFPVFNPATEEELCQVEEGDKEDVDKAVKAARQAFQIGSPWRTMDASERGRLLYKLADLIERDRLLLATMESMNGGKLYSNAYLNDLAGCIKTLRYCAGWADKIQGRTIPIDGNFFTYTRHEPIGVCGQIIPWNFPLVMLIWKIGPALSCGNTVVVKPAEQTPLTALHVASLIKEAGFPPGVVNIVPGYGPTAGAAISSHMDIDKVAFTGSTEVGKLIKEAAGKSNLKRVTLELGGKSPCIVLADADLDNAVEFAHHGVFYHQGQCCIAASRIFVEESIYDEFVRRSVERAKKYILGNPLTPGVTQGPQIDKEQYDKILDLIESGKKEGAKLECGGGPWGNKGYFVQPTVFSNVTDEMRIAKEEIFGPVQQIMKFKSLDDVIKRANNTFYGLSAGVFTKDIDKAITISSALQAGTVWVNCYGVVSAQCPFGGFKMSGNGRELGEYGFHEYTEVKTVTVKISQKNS
# HPGD inh = inhibitors of human 15-hydroxyprostaglandin dehydrogenase (HPGD); purified HPGD, NADH fluorescence kinetic, PGE2 substrate; Potency, µM, without a hit: at the top dose activity change, negative = inhibition, usual class: inhibitors; P15428; 150,000 compounds, 4.3% hits; note: potency is the fitted concentration of half-maximal effect
#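 20 nM HPGD preincubated 15 min at room temperature with compound in 50 mM Tris-HCl pH 8, 0.01% Tween 20. Started with 1 mM NAD+ and 30 uM prostaglandin E2; NADH fluorescence (360/450 nm) read 5 times over 30-s intervals, last minus first.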
# PNC inhibitor = inhibitors of perinucleolar compartment assembly; PC3M PTB-GFP, PNC prevalence imaging, 16 h; stronger effect = lower value; activity change (PNC), negative = inhibition, % at 10 µM; 140,000 compounds, 3.1% hits; AID 2417;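 active = readout at or below -70, meaning at least 70% loss of cells showing the perinucleolar compartment, a nuclear body marking cancer cells; inconclusive = readout between -30 and a set limit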;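 note: plate controls were DMSO wells for no effect and camptothecin positive control wells for full effect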
#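 PC3M cells stably expressing PTB-GFP, 750–1000 cells/well, treated 16 h at 37 °C with compound (23 nl of library stock), in duplicate. After paraformaldehyde fixation and Hoechst stain, imaged at 20x; PNC prevalence scored by image analysis.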
# An asterisk follows results filed as active; ? = inconclusive; / = no result given; [ ] = another dose, or the depositor's remark. In the library only some 11% were active in any assay of this set; here they are far more common. Unless noted, calls come from the whole dose curve; as a rule, active = well fitted inhibition curve with a large enough effect (not every such curve was filed as active); inconclusive = small, poorly fitted or top-dose-only effect, or another doubt; inactive = no such curve, though single readings can be large or run the other way. Unless noted, % is set by controls: 0 for no effect and ±100 for the full control effect.
SMILES,ALDH1A1 inh,HPGD inh,PNC inhibitor
CN1CCS/C1=C/C=C1/SC(=S)N(Cc2ccccc2)C1=O,1µM*,-14%,76
CC1(C)CC(=O)C(C=Nc2ccc3c(c2)OCO3)=C(O)C1,13µM*,-23%,?
COc1ccccc1Nc1nc(Cl)c(C=O)s1,18µM*,/,/
Cc1cc(Br)c(NC(=O)CCl)c(Br)c1,-16%,-22%,-89*
Cc1noc(C)c1C(=O)N1CCC[C@@]2(CCN(c3ccccc3)C2)C1,-4%,-3%,/
CC(C)CC(=O)Nc1ccc(-c2cn3ccsc3n2)cc1,0%,25µM*,?
COc1cccc(/C(N)=N/OC(=O)Cc2ccccc2[N+](=O)[O-])c1,-2%,/,/
CCCCc1ccc(NC(=O)CC(C)C)cc1,3%,/,/
CC(C)CNc1nnnc2c1sc1nc(N3CCOCC3)c3c(c12)CC(C)(C)SC3,?,-21%,12
CCCN1CCN(C(=O)Nc2ccc(C(=O)OCC)cc2)CC1,-12%,-18%,-2
CCOc1ccccc1NC(=O)C1CCN(C(=O)Cc2ccccc2)CC1,6%,/,/
CCOC(=O)c1c(C)oc2ccc(OC(=O)c3cccs3)cc12,6%,-2%,80
O=C(O)CCCN1C(=O)/C(=C/c2ccc(-c3nc4ccccc4s3)o2)SC1=S,?,18µM*,41
CCCNC(=O)c1ccc2c(=O)n(Cc3ccco3)c(=S)[nH]c2c1,7.1µM*,/,/
Cc1ccc(SCN2CCCCC2)cc1 (tested in a mixture with another compound),3%[13.5 µM],-14%,/
CCCCNS(=O)(=O)c1ccc2nc(SCC(=O)Nc3ccccc3Cl)[nH]c2c1,?,/,-6
O=C(COC(=O)[C@H](Cc1ccccc1)NC(=O)c1ccco1)NC(c1ccccc1)c1ccccc1,1%,-5%,?
O=C(O)[C@H](C1NCCS1)N1C(=O)c2ccccc2C1=O (stereo partly drawn),-1%[13.5 µM],-9%,/
OCc1ccncc1.OCc1ccncc1.[Cl][Pt]([Cl])([Cl])[Cl],2.8µM*,?,/
O=C(Nc1ccc2[nH]c(=S)sc2c1)Nc1ccccc1F,1µM*,/,/
COc1ccc(/C(C)=N/NC(=O)c2ccccc2OCc2ccccc2)c(OC)c1,-8%,/,/
COCCCNC(=O)C1CCCN(S(C)(=O)=O)C1 (stereo not drawn),-1%,-9%,35
O=C(Nn1c(C2CCCCC2)nc2ccccc2c1=O)c1ccc(Cl)c([N+](=O)[O-])c1,-4%,-14%,17
O=C(Nc1cccc(C(=O)O)c1)/C(=C\c1ccccc1)NC(=O)c1cccc2ccccc12,-2%,/,/
CC1(C)Cc2c(c(N3CCOCC3)nc3sc4c(NCc5ccco5)nnnc4c23)CS1,?,-26%,-81*
SMILES,ALDH1A1 inh,HPGD inh,PNC inhibitor
O=C(CN1CCCCCC1)Nc1ccccc1,7.9µM*,/,/
CC(Sc1nc(-c2ccccc2)cc(C(F)(F)F)n1)C(=O)N1CCCC1 (stereo not drawn),12%,-14%,0
CCNc1nc(NC(C)C)nc(Oc2ccc(/C=N/O)cc2)n1,2%,-11%,30
CCOC(=O)c1cccc(C(=O)Nc2nc3ccc(OC)cc3s2)n1,-3%,/,/
O=c1c(-c2ccccc2)n[nH]c2ccccc12,?,/,10
O=C(O)[C@@H]1[C@@H](C(=O)NCc2cccnc2)[C@@H]2C=C[C@@H]1O2,3%[13.5 µM],-13%,/
O=c1c2c3c(sc2n(CCN2CCOCC2)c(=O)n1Cc1ccco1)CCCCC3,7.9µM*,-14%,-28
CCN(CC)S(=O)(=O)c1ccc(F)c(C(=O)NCCC(C)C)c1,1%,-11%,-100*
COc1ccc2[nH]c(I)c(CCNC(C)=O)c2c1,1%,-23%,/
CC(NC(=S)NCCc1ccccc1)C(c1cccs1)N1CCN(Cc2ccccc2)CC1 (stereo not drawn),-10%,-27%,46
CSc1ccc(/C=C(/NC(=O)c2ccc(C)cc2)C(=O)Nc2cccc(F)c2)cc1,?,-14%,77
O=C1CC(c2ccccc2)Cc2nc(NCc3ccco3)ncc21 (stereo not drawn),8%,-12%,?
CCOC(=O)c1c(NC(=S)Nc2ccc(Cl)cc2)sc2c1CCN(C)C2,25µM*,-27%,38
CC(C)OCCCN1C=C2C(=O)C(C)(OC(=O)CCc3ccccc3)C(=O)C=C2C=C1c1ccc(C#N)cc1 (stereo not drawn),5%[13.5 µM],-8%,/
O=C(COCc1nc2ccccc2c(=O)[nH]1)NCC1CCCCC1,-1%,-15%,-100*
Cc1cccc(CC(=O)Nc2cc(=O)n(C)c(=O)n2C)c1,?,-1%,?
O=C(c1ccco1)N1CCC2(CC1)CCN(c1ccc(-c3ccccc3)cc1)CC2,-5%,-9%,/
O=C(COc1ccccc1)N(CCc1ccccc1)c1nc(-c2ccc(F)cc2)cs1,8%,-1%,-17
Cc1cc(SC(C)C(=O)Nc2ncc(Cl)cc2Cl)nc2ccccc12 (stereo not drawn),-8%,-10%,-92*
CCOc1ccccc1-n1c(SCC(N)=O)nnc1-c1ccco1,25µM*,-14%,-20
CC1CC(=O)C2=C(C1)Nc1ccccc1N=C2 (stereo not drawn),19%,-4%,?
O=C1c2ccccc2C(=O)c2cc(NC(=O)C3CC3)ccc21,?,-3%,?
COc1cccc(/C=C/C(=O)OCC(=O)c2cc(C)n(CC3CCCO3)c2C)c1OC (stereo not drawn),?,/,-1
CCOc1cccc(-c2cc(C(=O)N3N=C(C)CC3(O)C(F)F)c3ccccc3n2)c1 (stereo not drawn),-5%,/,/
COC(=O)c1sc(NC(=S)NC(=O)c2ccccc2)nc1C,-6%,-7%,-88*
SMILES,ALDH1A1 inh,HPGD inh,PNC inhibitor
COc1ccc2c(Cl)c(C(=O)NN)sc2c1,1.1µM*,-29%,-6
CCNC(=O)Nc1nc2ccccc2s1,12%,/,/
Cc1ccccc1-n1c(Cc2cccs2)n[nH]c1=S,?,?,70
Cc1ccc(S(=O)(=O)Oc2ccc(/C=C(/NC(=O)c3ccccc3)C(=O)NCC(=O)O)cc2)cc1,5µM*,/,/
CC(=O)N1CCC2(CC1)CCN(c1cccc(-c3ccccc3)c1)CC2,-11%,-17%,/
CS(=O)(=O)N1CCc2cc(C(=O)N3CCCC3)ccc21,10%,/,/
C=CCOc1c(Cl)cc(CNc2ccc(C)c(Cl)c2)cc1OC,-6%,-13%,-92*
CCC(c1nnc(SCC(=O)Nc2cc(Cl)ccc2C#N)n1C1CCCCC1)N(C)C (stereo not drawn),4%,-14%,-107*
CCCc1c(OCCCOc2ccc(OCC(=O)O)cc2)ccc(C(C)=O)c1O,6%,-12%,/
CC(C)NC(=O)NC(=O)COC(=O)/C=C/c1ccccc1[N+](=O)[O-],-12%,/,/
CCOC(=O)c1c(C)[nH]c(C(=O)CSc2ccc(Cl)cc2)c1C,9%,-5%,-17
Cc1ccc2[nH]c(=O)c(CNC(C)(C)C)cc2c1,?,?,-107*
O=C(/C=C/c1ccc(F)cc1)NCc1ccco1,-3%,25µM*,11
COc1ccccc1C(CCNS(=O)(=O)c1ccc(C)cc1)c1ccco1 (stereo not drawn),?,-18%,27

# Screening data deposited in PubChem by National Center for Advancing Translational Sciences (NCATS).
